# PubChem BioAssay (Tox21)
# Values without a mark were called inactive. Results filed as inconclusive are left out. Where a call stands in place of a potency, no number is given. Active and inactive are the calls of the source. Unless noted, the call rests on the fitted dose curve.
# Tests used:
# [1] = Nuclear factor erythroid 2-related factor 2/antioxidant responsive element (Nrf2/ARE) small molecule agonists: qHTS cell viability counter screen in human keratinocytes (AID 1919968; active means well fitted curve in the direction sought with a large enough effect in the repeat runs; an effect the other way counts as inactive or inconclusive; further: nearly all actives have a fitted effect of over 55% in size)
# Method in brief: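 Seed 1,500 KeratinoSens cells per well, then incubate 5 h at 37 C/5% CO2. Add compounds in DMSO and incubate 23 h. Add CellTiter-Fluor, wait 1 h and read fluorescence.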
# [2] = Nuclear factor erythroid 2-related factor 2/antioxidant responsive element (Nrf2/ARE) small molecule agonists: luciferase reporter gene qHTS assay in human keratinocytes (AID 1919969); further: nearly all actives have a fitted effect of over 35% in size; further: potency means the concentration at half of the fitted maximal effect
# [3] = biological target: Gonadotropin-releasing hormone receptor (Homo sapiens) (UniProt P30968); assay: Human gonadotropin-releasing hormone receptor (GnRHR) small molecule agonists, calcium flux assay in GnRHR-HEK293 cells (AID 1920063); further: nearly all actives have a fitted effect of over 35% in size
# Sequence of Gonadotropin-releasing hormone receptor (Homo sapiens) (P30968 whole entry, looked up): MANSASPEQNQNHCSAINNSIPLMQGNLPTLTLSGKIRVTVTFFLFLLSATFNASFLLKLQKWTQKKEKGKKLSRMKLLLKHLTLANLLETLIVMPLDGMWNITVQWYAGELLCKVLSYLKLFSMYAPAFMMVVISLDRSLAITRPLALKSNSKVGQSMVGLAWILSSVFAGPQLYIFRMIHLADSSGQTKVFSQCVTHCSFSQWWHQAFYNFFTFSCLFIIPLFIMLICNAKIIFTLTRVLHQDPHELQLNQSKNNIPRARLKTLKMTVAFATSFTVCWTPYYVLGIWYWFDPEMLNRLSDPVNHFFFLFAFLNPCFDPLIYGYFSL
# Method in brief: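 Cells: HEK293 stably expressing human GnRHR. Steps: overnight (18 h) culture, 1 h calcium dye loading at 37 C, compound addition, kinetic fluorescence read at 480/540 nm. Each compound tested at 15 concentrations in triplicate.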
# [4] = biological target: KiSS-1 receptor (Homo sapiens) (UniProt Q969F8); assay: Human kisspeptin (KISS1R) small molecule agonists, calcium flux assay in KISS1R-HEK293 cells (AID 1920064; active means well fitted curve in the direction sought with a large enough effect in the repeat runs; an effect the other way counts as inactive or inconclusive)
# Sequence of KiSS-1 receptor (Homo sapiens) (Q969F8 whole entry, looked up): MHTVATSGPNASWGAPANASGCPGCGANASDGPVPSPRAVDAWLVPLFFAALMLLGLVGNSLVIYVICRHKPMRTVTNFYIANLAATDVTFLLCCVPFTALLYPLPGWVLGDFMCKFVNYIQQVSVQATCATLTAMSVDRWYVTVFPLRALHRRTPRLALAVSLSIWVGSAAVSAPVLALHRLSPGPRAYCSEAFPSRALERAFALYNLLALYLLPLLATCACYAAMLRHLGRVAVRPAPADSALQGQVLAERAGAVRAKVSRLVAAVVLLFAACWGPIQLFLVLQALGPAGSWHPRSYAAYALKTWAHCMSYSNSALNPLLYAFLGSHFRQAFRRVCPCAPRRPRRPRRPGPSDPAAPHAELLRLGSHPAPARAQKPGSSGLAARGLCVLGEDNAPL
# Method in brief: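 Cells plated and incubated 18 h; dye added, 1 h at 37 C; compounds in DMSO pinned in; signal read at 480/540 nm every second for 3 min. Each compound tested at 15 concentrations in triplicate.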
# [5] = G protein-coupled receptor (GPCR) small molecule agonists, calcium flux assay: HEK293 wild type cell line counter screen (AID 1920065)
# Method in brief: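 Counter-screen of the Tox21 10K library for non-specific calcium release: dye-loaded cells received compounds in DMSO and were monitored by kinetic fluorescence (480/540 nm, 3 min). Fifteen concentrations, run in triplicate.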
# [6] = p53 small molecule agonists, cell-based qHTS assay with human liver microsomes (AID 1963577);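 further: p53 response element beta-lactamase reporter cells with liver microsomes plus NADPH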
# Method in brief: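 p53RE-bla cells; 5 h settle, 37 C/5% CO2; cpd + HLM 0.5 mg/mL + NADPH 0.5 mg/mL (final); 16 h 37 C; LiveBLAzer 2 h RT dark; fluorescence readout.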
# [7] = p53 small molecule agonists, cell-based qHTS assay with rat liver microsomes (AID 1963578)
# Method in brief: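 Rat liver microsome activation: microsomes 0.5 mg/mL, NADPH 0.5 mg/mL final; p53RE-bla cells, 16 h 37 C; LiveBLAzer readout, 2 h RT dark.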
# [8] = p53 small molecule agonists, cell-based qHTS assay with human liver microsomes: qHTS cell viability counter screen (AID 1963579); further: nearly all actives have a fitted effect of over 45% in size
# Method in brief: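 Luminescent CellTiter-Glo read-out, 30 min at room temperature, gauged cytotoxicity in p53RE-bla cells exposed 16 h at 37 C to DMSO-dissolved compounds with metabolic activation by human liver microsomes and NADPH, each 0.5 mg/mL final.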
# [9] = p53 small molecule agonists, cell-based qHTS assay with rat liver microsomes: qHTS cell viability counter screen (AID 1963580); further: nearly all actives have a fitted effect of over 45% in size
# Method in brief: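 p53RE-bla HCT-116 cells (4,000/well) rested 5 h at 37 C, then given Tox21 compounds in DMSO with rat liver microsomes (0.5 mg/mL final) plus NADPH (0.5 mg/mL final) for 16 h at 37 C. Viability read by CellTiter-Glo luminescence after 30 min at room temperature.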
# [10] = p53 small molecule agonists, cell-based qHTS assay: qHTS cell viability counter screen (AID 1963581); further: nearly all actives have a fitted effect of over 45% in size
# Method in brief: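 Cells: HCT-116 with p53 response element-driven beta-lactamase. Treatment: 16 h, 37 C, compounds in DMSO. Read: CellTiter-Glo luminescence after 30 min RT.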
# [11] = p53 small molecule agonists, cell-based qHTS assay (AID 1963582; active means well fitted activation curve with a large enough effect in the signal ratio in the repeat runs, not every such curve was filed as active; the % refers to the signal ratio)
# Method in brief: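 Quantitative HTS in p53RE-bla cells: after a 5 h settling period, compounds delivered in DMSO were left on cells for 16 h at 37 C, and reporter induction was measured as fluorescence following 2 h substrate loading.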
# [12] = biological target: 5-hydroxytryptamine receptor 2A (Homo sapiens) (UniProt P28223); assay: 5-hydroxytryptamine receptor 2A (HTR2A) small molecule antagonists, cell-based qHTS assay (AID 1963586); further: nearly all actives have a fitted effect of over 45% in size
# Sequence of 5-hydroxytryptamine receptor 2A (Homo sapiens) (P28223 whole entry, looked up): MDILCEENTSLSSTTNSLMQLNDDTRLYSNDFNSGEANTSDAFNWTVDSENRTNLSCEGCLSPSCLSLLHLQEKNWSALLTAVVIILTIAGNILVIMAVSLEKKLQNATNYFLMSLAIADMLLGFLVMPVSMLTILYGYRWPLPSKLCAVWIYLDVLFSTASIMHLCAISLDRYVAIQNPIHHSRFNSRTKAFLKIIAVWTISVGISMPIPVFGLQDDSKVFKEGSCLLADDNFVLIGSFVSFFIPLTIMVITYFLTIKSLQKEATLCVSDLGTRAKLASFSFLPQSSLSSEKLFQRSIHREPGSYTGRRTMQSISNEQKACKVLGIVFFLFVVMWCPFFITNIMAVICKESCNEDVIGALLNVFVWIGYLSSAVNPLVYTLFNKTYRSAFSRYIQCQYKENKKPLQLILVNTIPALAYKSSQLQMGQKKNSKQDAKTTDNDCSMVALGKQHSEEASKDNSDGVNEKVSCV
# Method in brief: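 Antagonist-mode intracellular calcium assay: DOI (4 nM) added after 5 min compound pre-incubation at room temperature to dye-loaded HTR2A-CHO cells. Fluorescence followed for 3 min, sampled every second.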
# [13] = biological target: 5-hydroxytryptamine receptor 2A (Homo sapiens) (UniProt P28223); assay: 5-hydroxytryptamine receptor 2A (HTR2A) small molecule agonists, cell-based qHTS assay (AID 1963587); further: nearly all actives have a fitted effect of over 30% in size
# Method in brief: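 HTR2A-CHO cells, plated 18 h at 37 C/5% CO2, dye-loaded 1 h at 37 C; compounds in DMSO added by pin tool (agonist mode). Intracellular calcium flux read as kinetic fluorescence on FDSS over 2 min at 1 s intervals.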
# [14] = biological target: Muscarinic acetylcholine receptor M1 (Homo sapiens) (UniProt P11229); assay: Cholinergic receptor muscarinic 1 (CHRM1) small molecule antagonists, cell-based qHTS assay (AID 1963588); further: nearly all actives have a fitted effect of over 40% in size; further: potency means the concentration at half of the fitted maximal effect
# Sequence of Muscarinic acetylcholine receptor M1 (Homo sapiens) (P11229 whole entry, looked up): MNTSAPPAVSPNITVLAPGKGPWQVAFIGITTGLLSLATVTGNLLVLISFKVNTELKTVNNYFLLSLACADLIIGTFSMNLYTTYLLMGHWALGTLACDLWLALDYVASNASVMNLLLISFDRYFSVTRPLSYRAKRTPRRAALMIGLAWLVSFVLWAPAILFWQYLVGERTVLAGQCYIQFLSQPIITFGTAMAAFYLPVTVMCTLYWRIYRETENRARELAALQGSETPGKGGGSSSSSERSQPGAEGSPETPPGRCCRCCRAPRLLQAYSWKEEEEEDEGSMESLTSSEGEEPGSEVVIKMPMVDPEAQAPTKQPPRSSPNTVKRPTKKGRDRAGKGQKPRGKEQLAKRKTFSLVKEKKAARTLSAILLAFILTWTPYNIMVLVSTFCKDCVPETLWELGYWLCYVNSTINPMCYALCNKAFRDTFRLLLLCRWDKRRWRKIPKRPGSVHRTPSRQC
# Method in brief: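 CHRM1-CHO calcium-flux assay, antagonist mode. Cells were seeded 18 h, dye-loaded 1 h at 37 C and given compound for 5 min at RT, then acetylcholine was added at 50nM. FDSS fluorescence was read 3 min; 15 concentrations, three runs.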
# [15] = biological target: Muscarinic acetylcholine receptor M1 (Homo sapiens) (UniProt P11229); assay: Cholinergic receptor muscarinic 1 (CHRM1) small molecule agonists, cell-based qHTS assay (AID 1963589); further: nearly all actives have a fitted effect of over 35% in size
# Method in brief: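 Agonist-mode qHTS in CHO cells stably carrying human muscarinic M1. Intracellular calcium is tracked by fluorescence every second after compound transfer; each compound runs at 15 concentrations in three independent runs.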
# [16] = biological target: Beta-2 adrenergic receptor (Homo sapiens) (UniProt P07550); assay: Adrenergic beta2 receptor (ADRB2) small molecule antagonists, cell-based qHTS assay (AID 1963592); further: series mostly up to about 92 µM; nearly all actives have a fitted effect of over 50% in size
# Sequence of Beta-2 adrenergic receptor (Homo sapiens) (P07550 whole entry, looked up): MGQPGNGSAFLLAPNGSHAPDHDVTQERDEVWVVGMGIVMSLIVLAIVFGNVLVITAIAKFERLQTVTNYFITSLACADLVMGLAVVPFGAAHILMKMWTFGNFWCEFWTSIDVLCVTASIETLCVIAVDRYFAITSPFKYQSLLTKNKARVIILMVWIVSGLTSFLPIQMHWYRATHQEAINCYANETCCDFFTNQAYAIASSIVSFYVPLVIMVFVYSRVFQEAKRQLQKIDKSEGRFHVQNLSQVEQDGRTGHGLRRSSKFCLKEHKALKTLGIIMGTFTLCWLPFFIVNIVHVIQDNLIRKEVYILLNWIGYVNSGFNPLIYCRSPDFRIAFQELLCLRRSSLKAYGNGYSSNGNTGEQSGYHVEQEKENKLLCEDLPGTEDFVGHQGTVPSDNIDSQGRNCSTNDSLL
# Method in brief: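 Cells (CHO, stable ADRB2 overexpression) incubated 18-20hr at 37C; compounds added from DMSO; agonist mix (1nM isoproterenol, 100uM IBMX, 25uM Ro-20-1724) added; 0.5hr RT; d2-cAMP and anti-cAMP-cryptate added; 1hr RT; 665/615 nm read.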
# [17] = biological target: D(2) dopamine receptor (Homo sapiens) (UniProt P14416); assay: Dopamine D2 receptor (DRD2) small molecule agonists, cell-based qHTS assay (AID 1963594); further: nearly all actives have a fitted effect of over 35% in size
# Sequence of D(2) dopamine receptor (Homo sapiens) (P14416 whole entry, looked up): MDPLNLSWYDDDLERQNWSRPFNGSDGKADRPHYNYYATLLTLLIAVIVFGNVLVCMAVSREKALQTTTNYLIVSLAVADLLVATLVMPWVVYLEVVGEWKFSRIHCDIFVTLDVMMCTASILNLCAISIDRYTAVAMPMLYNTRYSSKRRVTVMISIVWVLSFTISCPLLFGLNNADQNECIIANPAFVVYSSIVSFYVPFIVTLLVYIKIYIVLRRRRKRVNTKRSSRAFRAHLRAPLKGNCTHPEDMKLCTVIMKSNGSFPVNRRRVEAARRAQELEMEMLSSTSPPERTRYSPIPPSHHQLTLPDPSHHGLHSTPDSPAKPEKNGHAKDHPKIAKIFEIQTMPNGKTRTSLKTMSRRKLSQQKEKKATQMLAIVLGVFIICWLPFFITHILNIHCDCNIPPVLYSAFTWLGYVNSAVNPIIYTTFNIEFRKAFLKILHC
# Method in brief: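 HEK293 cells stably expressing DRD2 were cultured 24 h at 37 C, then given Ro20-1724 (0.1 mM final) and compounds for 10 min at room temperature. NKH477 (200nM) was then added for 30 min. cAMP was read by HTRF.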
# [18] = biological target: D(2) dopamine receptor (Homo sapiens) (UniProt P14416); assay: Dopamine D2 receptor (DRD2) small molecule antagonists, cell-based qHTS assay (AID 1963595; active means well fitted inhibition curve with a large enough effect in the signal ratio in the repeat runs, with a control signal flat; the % refers to the signal ratio)
# Method in brief: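 In this cell-based antagonist screen, compounds act for 10 min at room temperature before a 30 min challenge with 12 nM quinpirole and 200 nM NKH477. cAMP is quantified by HTRF competition in DRD2-HEK293 cells containing 0.1 mM Ro20-1724.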
# [19] = cAMP Responsive Elements (CRE) small molecule agonists, cell-based qHTS assay (AID 1963590)
# Method in brief: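 Agonist mode qHTS in CRE-bla HEK 293T cells: compounds dosed from DMSO for 3 h at 37 C/5% CO2, followed by LiveBLAzer B/G FRET substrate for 2 h at room temperature.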
# [20] = cAMP Responsive Elements (CRE) small molecule antagonists, cell-based qHTS assay (AID 1963591; active means well fitted inhibition curve with a large enough effect in the signal ratio in the repeat runs, not every such curve was filed as active; the % refers to the signal ratio)
# Method in brief: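 Antagonist mode: test compounds are co-incubated with the adenylyl cyclase activator NKH477 (0.25 uM final) on CRE-bla HEK293T cells for 3 h at 37 °C, followed by LiveBLAzer substrate loading.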
SMILES,Potency [1],Potency [2],Potency [3],Potency [4],Potency [5],Potency [6],Potency [7],Potency [8],Potency [9],Potency [10],Potency [11],Potency [12],Potency [13],Potency [14],Potency [15],Potency [16],Potency [17],Potency [18],Potency [19],Potency [20]
COC(=O)N(C(=O)N1CO[C@@]2(C(=O)OC)Cc3cc(Cl)ccc3C2=N1)c1ccc(OC(F)(F)F)cc1,inactive,inactive,inactive,inactive,inactive,inactive,inactive,inactive,inactive,inactive,inactive,inactive,inactive,inactive,inactive,inactive,inactive,inactive,,
CN/C(=N\[N+](=O)[O-])NCc1cnc(Cl)s1,inactive,inactive,inactive,inactive,inactive,inactive,inactive,inactive,inactive,inactive,inactive,inactive,inactive,inactive,inactive,,inactive,inactive,inactive,
C[C@]12CC[C@H]3[C@@H](CCC4=CC(=O)CC[C@@H]43)[C@@H]1CC[C@@H]2OC(=O)CCc1ccccc1,inactive,inactive,inactive,inactive,inactive,inactive,inactive,inactive,inactive,inactive,inactive,inactive,inactive,,inactive,inactive,inactive,inactive,inactive,
CC(C)[C@@H](Nc1ccc(C(F)(F)F)cc1Cl)C(=O)OC(C#N)c1cccc(Oc2ccccc2)c1 (stereo not given in full),inactive,inactive,inactive,inactive,inactive,inactive,inactive,inactive,inactive,inactive,inactive,inactive,inactive,inactive,,inactive,inactive,inactive,,inactive
N#CCCl,inactive,inactive,inactive,inactive,inactive,inactive,inactive,inactive,inactive,inactive,inactive,inactive,inactive,inactive,inactive,inactive,inactive,inactive,,
CC(Cl)C(C)Cl (stereo not given),inactive,inactive,inactive,inactive,inactive,inactive,inactive,inactive,inactive,inactive,inactive,inactive,inactive,inactive,inactive,inactive,inactive,inactive,inactive,
O=C(O)C(F)(F)C(F)(F)C(F)(F)C(F)(F)C(F)(F)C(F)(F)C(F)(F)C(F)(F)C(F)(F)F,inactive,inactive,inactive,inactive,inactive,inactive,inactive,inactive,inactive,inactive,inactive,inactive,inactive,inactive,inactive,inactive,,inactive,inactive,inactive
Oc1cccc(Cl)c1Cl,inactive,inactive,inactive,inactive,inactive,inactive,inactive,inactive,inactive,inactive,inactive,inactive,inactive,inactive,inactive,inactive,inactive,inactive,inactive,
O=NN1CCN(N=O)CC1,inactive,inactive,inactive,inactive,inactive,inactive,inactive,inactive,inactive,inactive,inactive,inactive,inactive,,inactive,inactive,inactive,inactive,inactive,inactive
CCCC[N+]1(C)[C@@H]2CC(OC(=O)[C@H](CO)c3ccccc3)C[C@H]1[C@@H]1O[C@@H]12 (stereo not given in full),inactive,inactive,inactive,inactive,inactive,inactive,inactive,inactive,inactive,inactive,inactive,inactive,,3.65 µM (active),inactive,inactive,inactive,inactive,,inactive
CC(Cc1ccc(C(C)(C)C)cc1)CN1C[C@@H](C)O[C@@H](C)C1 (stereo not given in full),inactive,61.1 µM (active),inactive,inactive,inactive,inactive,inactive,inactive,inactive,inactive,inactive,,inactive,37.5 µM (active),inactive,,inactive,,inactive,inactive
CN(C)c1ccc(N=Nc2ccccc2)cc1,inactive,3.07 µM (active),inactive,inactive,inactive,inactive,inactive,inactive,inactive,inactive,inactive,inactive,inactive,inactive,inactive,inactive,,inactive,,inactive
CCC(COC(=O)c1cc(OC)c(OC)c(OC)c1)(c1ccccc1)N(C)C (stereo not given),inactive,inactive,inactive,inactive,inactive,inactive,inactive,inactive,inactive,inactive,inactive,inactive,inactive,inactive,inactive,inactive,inactive,inactive,,
COc1ccc2c(C(=O)c3ccc(Cl)cc3)c(C)n(CC(=O)O)c2c1,inactive,inactive,inactive,inactive,inactive,inactive,inactive,inactive,inactive,inactive,inactive,,inactive,inactive,inactive,inactive,,inactive,inactive,inactive
